Read-out in experiment [1]: Interleukin-8 (IL8), CXCL8 (gene 3576)
In words: BSK_CASM3C_IL8: BioMAP Diversity Plus: CASM3C Assay for Interleukin-8 (IL8) Biomarker Activity (AID 2283042).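 Note: IL-8 protein level quantified by ELISA.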 The settings on record: primary human coronary artery smooth muscle cells; actives raise or lower the signal.

Read-out in experiment [2]: Human Leukocyte Antigen - DR isotype (HLADR), HLA-DRA (gene 3122)
As to the kind of experiment: BSK_CASM3C_HLADR: BioMAP Diversity Plus: CASM3C Assay for Human Leukocyte Antigen - DR isotype (HLADR) Biomarker Activity (AID 2283043).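 Note: cell-surface HLA-DR protein level quantified by ELISA.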 Conditions: primary human coronary artery smooth muscle cells; actives raise or lower the signal.

Read-out in experiment [3]: Macrophage colony-stimulating factor (MCSF), CSF1 (gene 1435)
As to the kind of experiment: BSK_CASM3C_MCSF: BioMAP Diversity Plus: CASM3C Assay for Macrophage colony-stimulating factor (MCSF) Biomarker Activity (AID 2283044).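 Note: M-CSF protein amount quantified by ELISA after 24 h exposure.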 The settings on record: primary human coronary artery smooth muscle cells; actives raise or lower the signal.

Read-out in experiment [4]: Low-density lipoprotein receptor (LDLR), LDLR (gene 3949)
In words: BSK_CASM3C_LDLR: BioMAP Diversity Plus: CASM3C Assay for Low-density lipoprotein receptor (LDLR) Biomarker Activity (AID 2283045).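 Note: LDLR protein level on the cell surface quantified by ELISA.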 Conditions: primary human coronary artery smooth muscle cells; actives raise or lower the signal.

Read-out in experiment [5]: Monocyte Chemoattractant Protein-1 (MCP1), CCL2 (gene 6347)
As to the kind of experiment: BSK_CASM3C_MCP1: BioMAP Diversity Plus: CASM3C Assay for Monocyte Chemoattractant Protein-1 (MCP1) Biomarker Activity (AID 2283046).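 Note: MCP-1 level quantified by ELISA 24 h after dosing.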 The settings on record: primary human coronary artery smooth muscle cells; actives raise or lower the signal.

Experiment [6] can be described thus: BSK_CASM3C_Proliferation: Cell Proliferation Assessment in the BioMAP Diversity Plus: CASM3C Assay (AID 2283047).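 Note: sulforhodamine B total protein stain as relative cell number at 560 nm; sub-confluent cells exposed 48 h before staining; fitted both ways against DMSO so gain or loss of cell number.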 The settings on record: primary human coronary artery smooth muscle cells.
Read-out in experiment [7]: Monokine induced gamma interferon (MIG), CXCL9 (gene 4283)
As to the kind of experiment: BSK_CASM3C_MIG: BioMAP Diversity Plus: CASM3C Assay for Monokine induced gamma interferon (MIG) Biomarker Activity (AID 2283048).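 Note: MIG protein level measured by ELISA.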 Conditions: primary human coronary artery smooth muscle cells; actives raise or lower the signal.

Read-out in experiment [8]: serum amyloid A (SAA), SAA1 (gene 6288)
As to the kind of experiment: BSK_CASM3C_SAA: BioMAP Diversity Plus: CASM3C Assay for serum amyloid A (SAA) Biomarker Activity (AID 2283049).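 Note: SAA protein level quantified by ELISA.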 The settings on record: primary human coronary artery smooth muscle cells; actives raise or lower the signal.

Experiment [9] is described as follows: BSK_CASM3C_SRB: Viability Assessment in the BioMAP Diversity Plus: CASM3C Assay (AID 2283050).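 Note: total protein by SRB staining as cytotoxicity measure in parallel cultures; cells exposed to compound for 24 h.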 The settings on record: primary human coronary artery smooth muscle cells.
Read-out in experiment [10]: Thrombomodulin, THBD (gene 7056)
As to the kind of experiment: BSK_CASM3C_Thrombomodulin: BioMAP Diversity Plus: CASM3C Assay for Thrombomodulin Biomarker Activity (AID 2283051).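 Note: thrombomodulin protein level measured by ELISA 24 h after dosing.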 The settings on record: primary human coronary artery smooth muscle cells; actives raise or lower the signal.

Active and inactive are the calls of the source. Rule for the calls: active = hit-call score of the fitted dose curve at least 0.9, where 1 is the maximum; inactive = score below 0.9.

Consider `Nc1ccc(Oc2ccc(N)cc2)cc1`, for which the outcome in experiment [1], in experiment [2], in experiment [3], in experiment [4], in experiment [5] and in experiment [6] was inactive. For the same compound, the result in experiment [7], in experiment [8], in experiment [9] and in [10] was inactive.
With `CN(C)[C@@H]1C(=O)C(C(N)=O)=C(O)[C@@]2(O)C(=O)C3=C(O)c4c(O)cccc4[C@@](C)(O)[C@H]3C[C@@H]12`, the outcome in experiment [1], in experiment [2], in experiment [3], in experiment [4], in [5] and in experiment [6] was inactive. In addition, the result in experiment [7], in [8], in [9] and in experiment [10] was inactive.
Consider `CCCCCCCCn1sccc1=O`, for which the AC50 was 14.3 µM (active) in experiment [1]; 4.85 µM (active) in experiment [2]; 10.8 µM (active) in experiment [3]; 12.8 µM (active) in experiment [4]; 15 µM (active) in experiment [5]; 1.28 µM (active) in [6]. For the same compound, the AC50 in [7] was 9.51 µM (active); in experiment [8], 17.2 µM (active); in experiment [9], 14.7 µM (active); in experiment [10], 35.8 µM (active).
`O=Cc1ccco1`: the outcome in [1], in experiment [2], in [3], in experiment [4], in experiment [5] and in [6] was inactive. Further, the outcome in [7], in experiment [8], in experiment [9] and in experiment [10] was inactive.
In the case of `COc1cc(C=O)cc2c1[C@H](COC(N)=O)[C@]1(OC(C)=O)ON2C[C@H]2[C@@H]1N2C(C)=O`, the AC50 in [1] is 3.6 µM (active); in [2] it was 1.18 µM (active); in experiment [3], 1.3 µM (active); in experiment [4], 3.91 µM (active); in experiment [5], 4.5 µM (active); in experiment [6] it was 0.485 µM (active). Besides, the AC50 in experiment [7] is 3.59 µM (active); in [8] it was 4.54 µM (active); in experiment [9], 3.7 µM (active); in [10] it was 0.224 µM (active).
In the case of `CC(C)COC(=O)c1ccccc1C(=O)OCC(C)C`, the result in [1], in experiment [2], in [3], in [4], in [5] and in experiment [6] was inactive. Besides, the result in experiment [7], in experiment [8] and in experiment [9] was inactive. In [10], the AC50 is 20 µM (active).
As to `COC(=O)c1ccccc1N`, the result in [1], in experiment [2], in experiment [3], in experiment [4], in experiment [5] and in experiment [6] was inactive. Moreover, the result in [7], in [8], in experiment [9] and in [10] was inactive.
`CCC[CH2][Sn]([Cl])([CH2]CCC)[CH2]CCC`: the AC50 in experiment [1] is 1.01 µM (active); in experiment [2] it was 0.353 µM (active); in [3], 0.273 µM (active); in experiment [4], 0.226 µM (active); in [5], 0.383 µM (active); in [6] it was 0.148 µM (active). Besides, the AC50 in [7] was 0.326 µM (active); in experiment [8], 0.148 µM (active); in experiment [9], 0.402 µM (active); in [10] it was 3.97 µM (active).
For `N#CC(Br)(Br)C(N)=O`, the result in experiment [1], in experiment [2], in experiment [3], in experiment [4], in experiment [5] and in [6] was inactive. Further, the result in experiment [7], in [8], in [9] and in experiment [10] was inactive.
Consider `CC(C)(OOC(C)(C)c1ccccc1)c1ccccc1`, for which the outcome in experiment [1], in experiment [3], in [4], in experiment [5], in [7] and in experiment [8] was inactive. For the same compound, the result in experiment [9] was inactive. Besides, the AC50 in experiment [2] is 28.8 µM (active); in [6], 30.3 µM (active); in experiment [10], 32.1 µM (active).
For `Clc1ccc(Cl)c(Cl)c1`, the outcome in experiment [1], in [2], in experiment [3], in experiment [4], in experiment [5] and in experiment [6] was inactive. Moreover, the result in experiment [7], in [8], in experiment [9] and in [10] was inactive.
Take `CCCCCCCCOC(=O)c1ccc(C(=O)OCCCCCCCC)c(C(=O)OCCCCCCCC)c1`: the outcome in experiment [1], in experiment [2], in [3], in experiment [4], in [5] and in experiment [6] was inactive. Besides, the result in experiment [7], in [8], in [9] and in experiment [10] was inactive.
For `Cn1cc(-c2ccccc2)c(=O)c(-c2cccc(C(F)(F)F)c2)c1`, the result in experiment [1], in experiment [2], in experiment [3], in [4], in experiment [5] and in experiment [6] was inactive. Besides, the outcome in experiment [7], in experiment [8], in experiment [9] and in experiment [10] was inactive.
With `Cc1ccc(N)c(N)c1`, the outcome in experiment [1], in experiment [2], in experiment [3], in experiment [4], in [5] and in experiment [6] was inactive. Also, the result in experiment [7], in experiment [8] and in [9] was inactive. The AC50 in experiment [10] is 13.7 µM (active).
Consider `CCCSC(=O)N(CCC)CCC`, for which the result in [1], in experiment [2], in [3], in experiment [4], in experiment [5] and in [6] was inactive. Besides, the outcome in experiment [7], in experiment [8], in experiment [9] and in [10] was inactive.
`CO[C@@H]1[C@H](OC(=O)NC(=O)CCl)CC[C@]2(CO2)[C@H]1[C@@]1(C)O[C@@H]1CC=C(C)C`: the outcome in [1], in [3], in [4], in [5], in experiment [7] and in experiment [8] was inactive. For the same compound, the outcome in [9] and in experiment [10] was inactive. Also, the AC50 in [2] is 8.37 µM (active); in experiment [6], 1.99 µM (active).
Regarding `CCN(CC)N=O`, the result in [1], in experiment [2], in experiment [3], in experiment [4], in [5] and in experiment [6] was inactive. Also, the result in experiment [7], in [8], in experiment [9] and in experiment [10] was inactive.
As for `c1ccc(N=Nc2ccccc2)cc1`, the outcome in [1], in [2], in experiment [3], in experiment [4], in experiment [5] and in experiment [6] was inactive. The result in [7], in experiment [8], in [9] and in experiment [10] was inactive.
`[As]#[In]`: the result in [1], in experiment [2], in experiment [3], in [4], in experiment [5] and in experiment [6] was inactive. Besides, the result in experiment [7], in experiment [8], in experiment [9] and in experiment [10] was inactive.
As for `c1ccc2c(c1)oc1ccccc12`, the result in experiment [1], in [2], in [3], in experiment [4], in experiment [5] and in [6] was inactive. In addition, the result in [7], in experiment [8], in experiment [9] and in experiment [10] was inactive.
In the case of `C=CCc1ccc2c(c1)OCO2`, the outcome in experiment [1], in experiment [2], in experiment [3], in [4], in [5] and in experiment [6] was inactive. In addition, the outcome in experiment [7], in experiment [8], in experiment [9] and in experiment [10] was inactive.
In the case of `CCC(C)c1ccc(O)cc1` (stereo not given), the outcome in [1], in [2], in [3], in [4], in experiment [5] and in [6] was inactive. Moreover, the outcome in experiment [7], in [8], in [9] and in [10] was inactive.
Consider `COP(=S)(OC)SCN1C(=O)c2ccccc2C1=O`, for which the result in experiment [1], in experiment [2], in [3], in experiment [4], in experiment [5] and in experiment [6] was inactive. For the same compound, the result in experiment [7], in experiment [8], in experiment [9] and in experiment [10] was inactive.
Turning to `CC(C)(O)c1cnn2c(-c3ccc(F)c(-c4c(F)cccc4C#N)c3)cnc2n1`, the result in experiment [1], in [3], in experiment [4], in experiment [5], in experiment [7] and in experiment [8] was inactive. Further, the result in experiment [9] and in experiment [10] was inactive. For the same compound, the values for the AC50 in [2] and in experiment [6] were 32.9 µM (active) and 26.1 µM (active), respectively.
For `O=P(OCCCl)(OCCCl)OCCCl`, the outcome in experiment [1], in experiment [2], in experiment [3], in [4], in [5] and in experiment [6] was inactive. The outcome in experiment [7], in [8], in experiment [9] and in [10] was inactive.
Take `ClC1=C(Cl)[C@]2(Cl)[C@H]3[C@H]([C@@H]4C=C[C@H]3C4)[C@@]1(Cl)C2(Cl)Cl`: the AC50 in experiment [1] was 37.4 µM (active); in experiment [2], 34 µM (active); in [3], 29 µM (active); in experiment [4] it was 32.6 µM (active); in [5] it was 34 µM (active); in experiment [6], 34.3 µM (active). Moreover, the values for the AC50 in [7], in [8] and in experiment [9] were 31.6 µM (active), 31.7 µM (active) and 31.3 µM (active), respectively. For the same compound, the outcome in experiment [10] was inactive.
In the case of `Oc1ccccc1Cl`, the outcome in experiment [1], in experiment [2], in experiment [3], in experiment [4], in experiment [5] and in experiment [6] was inactive. Moreover, the result in experiment [7], in experiment [8], in experiment [9] and in experiment [10] was inactive.
`C[C@]12C=CC3=C4CCC(=O)C=C4CC[C@H]3[C@@H]1CC[C@@H]2O`: the result in experiment [1], in experiment [2], in experiment [3], in [4], in experiment [5] and in experiment [6] was inactive. The result in [7], in [8], in [9] and in [10] was inactive.

The record behind these values is PubChem BioAssay (EPA / NIEHS).
